Source: PubChem BioAssay
Rows were chosen to be rich in hits. Some 1.5% of all compounds tested hit in one or more screens of this group.
TcdB inh – blocks C. difficile toxin B glycohydrolase activity | P18177 | TcdB glycohydrolase enzymatic assay, plate reader | inhibition, % at 9.99 µM | 350,000 tested, 0.24% active | AID 652162; in the data active = inhibition above about 10%
CCHF vOTU inh – blocks the CCHF virus ovarian tumor domain protease. 370,000 tested, 0.55% active. inhibition, % at 11.5 µM. CCHFV vOTU protease, Pep-AMC fluorescence; in the data active = inhibition above about 30%; note: 0% = vehicle wells with enzyme and 100% = no enzyme wells
SSB-PriA inh – K. pneumoniae PriA-SSBct interaction inhibition. inhibition, % at 33 µM. 430,000 tested, 0.6% active. AlphaScreen SSBct-PriA binding, biotinylated peptide; in the data active = inhibition mostly above about 37%, no sharp cut-off; inactive = mostly below about 20%;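 note: plate controls were negative control peptide for no effect and reference peptide for full effect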
PrPC TRFRET – reduces human prion protein on the cell surface | P04156 | cell surface PrPC, TR-FRET read-out | inhibition, % at 13.8 µM | 370,000 tested, 0.43% active | AID 720596; in the data active = inhibition above about 24%; note: 0% = median of the test wells and 100% = reference compound wells
Vc quorum ag – induces V. cholerae light production without autoinducers | V. cholerae BH1578 lux reporter, luminescence, 6 h | 350,000 tested, 0.16% active | AID 588436 | activation, % at 18.7 µM; in the data active = activation mostly above about 9.7%, no sharp cut-off
VHR inh abs – inhibitors of human VHR1 phosphatase (DUSP3). P51452. recombinant VHR phosphatase, pNPP absorbance. inhibition, % at 13.3 µM. 290,000 tested, 0.52% active. AID 1654; in the data active = inhibition above about 50%
Target sequence (P51452 whole entry, looked up): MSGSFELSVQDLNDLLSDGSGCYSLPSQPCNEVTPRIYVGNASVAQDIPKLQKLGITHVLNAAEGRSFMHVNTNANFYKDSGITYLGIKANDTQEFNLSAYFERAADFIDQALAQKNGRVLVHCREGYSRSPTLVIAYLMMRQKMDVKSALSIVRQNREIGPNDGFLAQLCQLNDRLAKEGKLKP
* marks the source's active call; other numbers are inactive results; i = inactive; · = no result shown; + = active, no number; ! = not confirmed by another sample.

SMILES	TcdB inh	CCHF vOTU inh	SSB-PriA inh	PrPC TRFRET	Vc quorum ag	VHR inh abs
CC(C)c1ccc(NC(=O)Nc2c[nH]c3ccccc23)cc1	·	·	39*	·	·	·
O=C(c1csc(Nc2ccccc2)n1)N1CCN(c2ncccn2)CC1	·	·	-10	·	·	·
N#Cc1cccc(-c2nnc(N)o2)c1	·	·	3	·	·	·
Cc1ccc(S(=O)(=O)n2ccc3c(OCCOCCSCC(NC(=O)OC(C)(C)C)C(=O)O)cccc32)cc1 (stereo not drawn)	-1	38*	12	-5	-18	11
CCOC(=O)[C@]12Cc3cc(C)ccc3[C@H]1N(C1CCCCC1)C(=O)c1cc(OC)ccc12	0	17	·	38*	·	·
COC(=O)C1=CC(C(=O)c2cccs2)=NN(c2ccc(OC)cc2)C1C(=O)OC (stereo not drawn)	0	6	39*	3	0	-5
Cc1cccc(N2CCN(C(=O)c3cc(COc4ccc(F)c(F)c4)on3)CC2)n1	2	22	-11	-3	0	51*
CCOc1ccc(C(C(=O)NC2CCCCC2)N(C(=O)c2ccccn2)c2cccnc2)cc1 (stereo not drawn)	1	0	-13	2	0	23
CN(C)C(CNC(=O)c1cccc([N+](=O)[O-])c1)c1cccs1 (stereo not drawn)	·	·	-17	·	·	·
ClCC(CNCc1ccccc1)c1ccccc1 (stereo not drawn)	12*	5	4	-9	i	·
COc1cc(/C=C/C(=O)OCC(=O)N(C)Cc2ccccc2)cc(OC)c1OC	0	-16	-1	-10	-2	·
Cc1ccccc1S(=O)(=O)Cc1ccc(C(=O)NCCCN2CCC(C)CC2)o1	2	2	-12	7	i	57*
Cc1nn(-c2ncc(NC(=O)CC(C)C)cn2)c(C)c1C	·	·	-9	·	·	·
COc1ccc(-c2ccc3c(c2)[C@H]2[C@H](CCN2C(=O)Cc2cccnc2)[C@@H](CO)N3C)cc1	11*	·	·	·	·	·
Cc1[nH]c(=O)nc(SCc2cccc(Cl)c2)c1C#N	-7	22	-14	4	-1	-8
Cc1cc2cc(CNC(=S)Nc3ccc(OC(F)F)cc3)ccc2[nH]1	1	2	73*	6	0	-11
Cc1cc(O)ccc1NC(=O)c1ccccc1	12*	-5	1	1	-2	-12
CCOC(=O)C1=C(C)N(CCCCCC(=O)O)C(=O)NC1c1ccc([N+](=O)[O-])cc1 (stereo not drawn)	1	2	-5	-7	i	52*
Cc1noc(C2CCCN2C(=O)NCCCc2ccccc2)n1 (stereo not drawn)	·	·	54*	·	·	·
Clc1ccc(N2CCN(c3ncnc4c3oc3ccccc34)CC2)cc1	·	0	-1	0	5	50*
Cc1cc2cc(CNC(=S)Nc3ccc(OC(F)(F)F)cc3)ccc2[nH]1	0	16	58*	1	0	-7
O=C(c1cccs1)N1N=C(c2ccccc2)CC1c1ccc2nccnc2c1 (stereo not drawn)	·	·	37*	·	·	·
CCCN1CCCc2cc(CCNC(=O)COc3ccccc3C)ccc21	·	·	68*	·	·	·
COC(=O)c1ccc(CN2CCCC(C(=O)Nc3cccc(-n4cccn4)c3)C2)cc1 (stereo not drawn)	1	0	3	-2	0	52*
Cc1cccc(Nc2nc(-c3ccncc3)cs2)c1	1	-2	7	-5	i	51*
SMILES	TcdB inh	CCHF vOTU inh	SSB-PriA inh	PrPC TRFRET	Vc quorum ag	VHR inh abs
CCCN1CCCc2cc(CCNC(=O)COc3ccc(OC)cc3)ccc21	·	·	74*	·	·	·
O=C(NCCCn1ccnc1)c1ccc(Br)cc1	0	7	9	-7	-1	21
CCCCOC(=O)c1ccc(NC(=O)c2cccn(Cc3ccc(Br)cc3)c2=O)cc1	·	·	-1	·	·	·
CC(=O)Nc1ccc(N2CCCCC2=O)cc1	·	·	-5	·	·	·
O=C(NC=NOCc1cccc(C(F)(F)F)c1)N1OC[C@@H]2COc3ccc4ccccc4c3[C@@H]21	·	·	45*	·	·	·
CCOc1ccccc1NC(=O)NCC[C@H](O)C1CC1	·	·	-6	·	·	·
CCc1[nH]nc(C(=O)N2CCCC(C(=O)c3cccc(OC(C)C)c3)C2)c1C (stereo not drawn)	-7	10	-14	9	3	56*
O=S(=O)(O)c1cccc2c(N=Nc3ccc(O)c4ncccc34)cccc12	-2	·	62*	·	0	·
Cc1cc(-c2ccc(NS(=O)(=O)c3ccccc3)c(C)c2)ccc1NS(=O)(=O)c1ccccc1	12*	16	-1	10	-3	·
Cc1ccc(C(=O)NNC(=O)CSc2nnc3c(n2)[nH]c2ccc(F)cc23)cc1	·	-8	-8	-9	·	57*
CC(=O)Nc1ccc(S(=O)(=O)Nc2ccc3c(c2)N(C(C)=O)CC3)c(C)c1	·	·	6	·	·	·
Cc1ccc(C)c(Nc2nc(-c3ccccn3)cs2)c1	·	·	69*	·	·	·
O=C(O)c1cc(Br)ccn1	0	2	100*	5	0	8
Cc1cc(-c2nnc(NC(=O)C3COc4ccccc4O3)o2)n(C)n1 (stereo not drawn)	·	·	44*	·	·	·
O=C(Nc1ccccc1C(F)(F)F)c1ccco1	·	·	-13	·	·	·
COc1cc(/C=N/N2C(=O)C3C4C=CC(CC4)C3C2=O)ccc1O (stereo not drawn)	18*	11	·	6	0	21
Cc1ccc(S(=O)(=O)Nc2cccc(C(=O)N3CCOCC3)c2)c(C)c1NS(C)(=O)=O	1	11	2	-8	i	59*
CCOC(=O)/C(C#N)=C/c1ccc(-c2ccsc2C(=O)OC)o1	·	-5	-12	-3	0	53*
Cc1nc2ccccn2c1-c1ccnn1S(=O)(=O)c1ccc(F)cc1	15*	4	0	16	1	17
CC1=NN(c2ccccc2)C(=O)C1=Cc1c(O)[nH]c(=S)[nH]c1=O	·	·	-3	·	·	·
C=CCOC(=O)C1=C[C@@H](c2coc3ccccc3c2=O)C[C@@H](OCCCCO)O1	0	-1	1	2	-1	·
CCCCCN(C(=O)CCc1cn(CCCCC)c2ccccc12)c1ccc(Oc2cccnc2)cc1	1	11	·	9	·	·
Cc1ccc2nc(NC(=O)c3ccc(NS(=O)(=O)c4cccs4)cc3)sc2c1	-1	-1	-2	6	0	56*
CCn1ncc(CN(C)S(=O)(=O)c2[nH]ncc2C(=O)O)c1C	·	·	-2	·	·	·
CCCOc1nn(CCC)cc1C(=O)NCCc1ccc(OC)c(OC)c1	·	·	2	·	·	·
SMILES	TcdB inh	CCHF vOTU inh	SSB-PriA inh	PrPC TRFRET	Vc quorum ag	VHR inh abs
CC(=NNc1nc2ccccc2[nH]1)c1ccc2c(c1)OCCO2	·	·	42*	·	·	·
CC(C)(C)c1cc(NCCCn2ccnc2)n2ncc(-c3ccc(Cl)cc3)c2n1	·	-12	-35	2	-1	53*
Cc1cccc(C(=O)Nc2nc(-c3ccc4c(c3)OCO4)cs2)c1	·	·	-11	·	·	·
O=C(CSc1ccc(-c2ccccn2)nn1)N1CCCc2ccccc21	0	-8	62*!	-2	i	1
COc1ccc(NC(=S)c2ccncc2)cc1	·	0	82*!	2	0	4
COc1ccccc1-c1cn2nnc(C(=O)NCc3nc4ccccc4n3C)c2c(=O)[nH]1	·	·	4	·	·	·
COc1cccc(C(=O)C2CCCN(Cc3ccc4nsnc4c3)C2)c1 (stereo not drawn)	1	-3	-21	2	5	3
